Results taken from the supplement of paper PMC10849652.
Of roughly 8,800 targets only a part is listed; those with a hit were picked by preference. About 0.5% of all pairs of compound and target were hits.

Assays:
Experiment in all cases: log2 fold change, soluble protein after heating vs DMSO (PISA); higher = thermal stabilisation; K562 lysate, 10 uM; active = over 0.2 and 3.5 SD of the protein, either way, in both replicates (recomputed)
vemurafenib = compound: CCCS(=O)(=O)Nc1ccc(F)c(C(=O)c2c[nH]c3ncc(-c4ccc(Cl)cc4)cc23)c1F [vemurafenib]
Summary of the method: (§1)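 Pellets of K562 cells were dounce-homogenised in PBS pH 7.4 with 1 mM MgCl2, and the crude extract was held at 1 mg/mL protein for a 30 min treatment with 10 μM compound. Aliquots were heated for 3 min over 48°C-58°C and pooled before NP-40 was added to 0.5% at 4°C. The supernatant from 21,000xg for 90 min was quantified by TMTpro 16plex LC-MS/MS with channel sums equalised. Values are reported from duplicates as log-two fold change in thermal stability relative to solvent controls.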

barasertib = compound: CCN(CCCOc1ccc2c(Nc3cc(CC(=O)Nc4cccc(F)c4)[nH]n3)ncnc2c1)CCOP(=O)(O)O [barasertib]
Summary of the method: as §1

[1] = compound: CC[C@@H]1C(=O)N(C)c2cnc(Nc3ccc(C(=O)NC4CCN(C)CC4)cc3OC)nc2N1C1CCCC1
Summary of the method: as §1

volasertib = compound: CC[C@@H]1C(=O)N(C)c2cnc(Nc3ccc(C(=O)N[C@H]4CC[C@H](N5CCN(CC6CC6)CC5)CC4)cc3OC)nc2N1C(C)C [volasertib]
Summary of the method: as §1

[2] = compound: CCn1c(C(=O)N(C2CC2)C2CC2)cc2c3c(ncn3C)c(Nc3cc(C)n(C)n3)nc21
Summary of the method: as §1

[3] = compound: CCn1cc(-c2ccnc3[nH]c(-c4cccc(CN(C)C)c4)cc23)c(-c2ccc(NC(=O)N(C)C)cc2)n1
Summary of the method: as §1

[4] = compound: CN1CCC(CNc2ccc3ncc(-c4cccc(OC(F)(F)F)c4)n3n2)CC1
Summary of the method: as §1

saracatinib = compound: CN1CCN(CCOc2cc(OC3CCOCC3)c3c(Nc4c(Cl)ccc5c4OCO5)ncnc3c2)CC1 [saracatinib]
Summary of the method: as §1

sotrastaurin = compound: CN1CCN(c2nc(C3=C(c4c[nH]c5ccccc45)C(=O)NC3=O)c3ccccc3n2)CC1 [sotrastaurin]
Summary of the method: as §1

[5] = compound: CCCS(=O)(=O)Nc1ccc(F)c(C(=O)c2c[nH]c3ncc(Cl)cc23)c1F
Summary of the method: as §1

Measured: log2 fold change

CAMK1 (UniProt Q14012)
inactive: vemurafenib -0.094 | barasertib 0.027 | [1] 0.106 | volasertib -0.018 | [2] -0.06 | [3] -0.095 | [4] 0.272 | saracatinib -0.061 | sotrastaurin -0.016

BPHL (UniProt Q86WA6)
Chain of UniProt Q86WA6 (Q86WA6 whole entry, looked up): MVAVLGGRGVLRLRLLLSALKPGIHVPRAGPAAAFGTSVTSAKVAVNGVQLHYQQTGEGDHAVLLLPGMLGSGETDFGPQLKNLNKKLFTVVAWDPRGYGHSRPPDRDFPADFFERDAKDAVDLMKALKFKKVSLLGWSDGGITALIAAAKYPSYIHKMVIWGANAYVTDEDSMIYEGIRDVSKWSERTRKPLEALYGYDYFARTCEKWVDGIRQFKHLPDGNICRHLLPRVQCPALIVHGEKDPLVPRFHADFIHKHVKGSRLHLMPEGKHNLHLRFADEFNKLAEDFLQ
inactive: vemurafenib -0.13 | [5] 0.013 | barasertib 0.058 | [1] 0.015 | volasertib 0 | [2] 0.069 | [3] 0.063 | [4] 0 | saracatinib -0.058 | sotrastaurin 0.084

C16orf70 (UniProt Q9BSU1)
Chain of UniProt Q9BSU1 (Q9BSU1 whole entry, looked up): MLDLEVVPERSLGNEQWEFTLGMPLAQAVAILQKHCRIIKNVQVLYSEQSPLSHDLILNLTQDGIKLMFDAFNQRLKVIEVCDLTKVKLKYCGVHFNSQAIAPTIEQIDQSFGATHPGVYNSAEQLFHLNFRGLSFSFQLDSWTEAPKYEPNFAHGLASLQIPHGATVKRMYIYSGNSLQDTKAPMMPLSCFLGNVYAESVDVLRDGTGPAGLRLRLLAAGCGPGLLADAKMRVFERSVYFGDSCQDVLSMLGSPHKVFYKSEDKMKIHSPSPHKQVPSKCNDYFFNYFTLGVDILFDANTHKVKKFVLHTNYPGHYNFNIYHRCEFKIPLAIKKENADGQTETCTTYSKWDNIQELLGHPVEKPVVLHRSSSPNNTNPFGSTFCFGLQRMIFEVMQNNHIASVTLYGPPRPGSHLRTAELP
inactive: vemurafenib 0.053 | [5] 0.086 | barasertib -0.016 | [1] 0 | volasertib -0.038 | [2] 0.018 | saracatinib -0.037 | sotrastaurin 0.031

CAMKK1 isoform 2 (UniProt Q8N5S9)
Chain of UniProt Q8N5S9 (Q8N5S9 whole entry, looked up): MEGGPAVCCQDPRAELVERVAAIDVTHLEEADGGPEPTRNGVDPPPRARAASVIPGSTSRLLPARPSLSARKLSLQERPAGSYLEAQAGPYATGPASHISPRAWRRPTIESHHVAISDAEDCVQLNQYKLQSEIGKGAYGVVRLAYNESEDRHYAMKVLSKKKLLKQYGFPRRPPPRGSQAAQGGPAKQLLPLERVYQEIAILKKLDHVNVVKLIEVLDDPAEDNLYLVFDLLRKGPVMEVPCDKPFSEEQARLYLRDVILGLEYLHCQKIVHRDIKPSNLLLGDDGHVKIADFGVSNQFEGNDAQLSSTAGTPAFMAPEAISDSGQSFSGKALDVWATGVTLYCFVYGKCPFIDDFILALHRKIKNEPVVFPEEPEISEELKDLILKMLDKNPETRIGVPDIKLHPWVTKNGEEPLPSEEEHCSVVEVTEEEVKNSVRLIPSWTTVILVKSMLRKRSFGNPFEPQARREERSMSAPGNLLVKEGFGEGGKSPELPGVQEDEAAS
inactive: vemurafenib -0.041 | [5] -0.062 | barasertib 0.11 | [1] 0.103 | volasertib 0.136 | [2] 0.115 | [3] -0.204 | [4] 0.041 | saracatinib -0.063 | sotrastaurin -0.013

CEP128 (UniProt Q6ZU80)
inactive: vemurafenib -0.025 | barasertib 0.124 | [1] -0.132 | [2] 0.375 | [4] 0.369 | saracatinib 0.07
active: [3] -1.27

BCL2L12 (UniProt Q9HB09)
Chain of UniProt Q9HB09 (Q9HB09 whole entry, looked up): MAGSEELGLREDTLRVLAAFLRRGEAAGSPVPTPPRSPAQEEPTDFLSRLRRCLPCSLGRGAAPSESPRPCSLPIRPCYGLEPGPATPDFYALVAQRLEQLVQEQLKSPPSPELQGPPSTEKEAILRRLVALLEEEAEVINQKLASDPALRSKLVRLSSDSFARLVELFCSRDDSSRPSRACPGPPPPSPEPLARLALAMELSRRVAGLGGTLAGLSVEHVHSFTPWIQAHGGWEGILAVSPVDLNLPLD
inactive: vemurafenib -0.032 | [5] 0.08 | barasertib 0.166 | [1] 0.013 | volasertib -0.06 | [2] 0.087 | [3] 0.018 | [4] 0.116 | saracatinib 0.057 | sotrastaurin -0.007

ATXN2 (UniProt F8WB05)
inactive: vemurafenib -0.153 | [5] -0.024 | barasertib 0.057 | [1] -0.013 | volasertib -0.087 | [2] -0.005 | [3] 0.094 | [4] -0.004 | saracatinib 0.05 | sotrastaurin 0.086

CDK5 (UniProt Q00535)
inactive: vemurafenib -0.021 | [5] 0.022 | [1] -0.08 | volasertib -0.079 | [2] 0.008 | [3] -0.055 | [4] 0.071 | saracatinib -0.008 | sotrastaurin 0.175

CEBPZOS (UniProt A8MTT3)
Chain of UniProt A8MTT3 (A8MTT3 whole entry, looked up): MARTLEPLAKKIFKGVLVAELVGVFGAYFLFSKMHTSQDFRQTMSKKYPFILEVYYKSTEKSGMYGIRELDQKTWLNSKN
inactive: vemurafenib 0.031 | [5] -0.026 | [1] -0.048 | volasertib -0.007 | [2] 0.024 | [3] -0.176 | [4] 0.041 | saracatinib 0.03 | sotrastaurin -0.005

ATF7IP2 (UniProt Q5U623)
inactive: vemurafenib 0.062 | [5] -0.041 | barasertib 0.009 | volasertib 0.083 | [2] -0.064 | [3] -0.145 | [4] 0.197 | sotrastaurin 0.031

CDK5RAP3 isoform 4 (UniProt Q96JB5)
Chain of UniProt Q96JB5 (Q96JB5 whole entry, looked up): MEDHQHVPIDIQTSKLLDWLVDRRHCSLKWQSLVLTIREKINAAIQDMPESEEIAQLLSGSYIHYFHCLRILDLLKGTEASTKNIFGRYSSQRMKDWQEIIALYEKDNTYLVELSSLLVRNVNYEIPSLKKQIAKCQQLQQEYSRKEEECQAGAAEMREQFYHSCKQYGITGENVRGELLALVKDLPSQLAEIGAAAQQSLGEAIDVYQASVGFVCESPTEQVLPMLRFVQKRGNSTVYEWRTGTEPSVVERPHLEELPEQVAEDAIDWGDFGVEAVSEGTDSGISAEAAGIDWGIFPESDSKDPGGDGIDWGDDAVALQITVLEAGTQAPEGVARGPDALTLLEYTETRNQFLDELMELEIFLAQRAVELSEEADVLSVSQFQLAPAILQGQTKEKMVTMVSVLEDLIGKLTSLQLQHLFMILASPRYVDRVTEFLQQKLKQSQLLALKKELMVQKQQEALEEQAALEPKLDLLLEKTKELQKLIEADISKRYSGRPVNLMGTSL
active: [3] -0.313
inactive: vemurafenib 0.023 | [5] 0.013 | barasertib 0.022 | [1] -0.008 | volasertib -0.051 | [2] 0.029 | [4] 0.216 | saracatinib -0.002 | sotrastaurin -0.021

CDK8 (UniProt P49336)
Chain of UniProt P49336 (P49336 whole entry, looked up): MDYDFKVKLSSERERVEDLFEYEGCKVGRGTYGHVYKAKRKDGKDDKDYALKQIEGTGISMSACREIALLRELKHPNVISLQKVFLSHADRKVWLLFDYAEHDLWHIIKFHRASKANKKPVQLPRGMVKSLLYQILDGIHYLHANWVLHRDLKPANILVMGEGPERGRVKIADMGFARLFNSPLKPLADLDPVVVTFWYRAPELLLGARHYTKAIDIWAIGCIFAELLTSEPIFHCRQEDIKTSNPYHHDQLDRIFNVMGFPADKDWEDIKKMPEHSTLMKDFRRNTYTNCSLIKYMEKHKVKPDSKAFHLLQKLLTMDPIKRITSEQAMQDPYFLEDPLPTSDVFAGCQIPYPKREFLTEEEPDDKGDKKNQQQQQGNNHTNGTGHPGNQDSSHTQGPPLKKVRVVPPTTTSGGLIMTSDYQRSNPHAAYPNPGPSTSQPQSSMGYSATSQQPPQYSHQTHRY
inactive: vemurafenib 0.065 | [5] 0.138 | barasertib 0.002 | volasertib -0.083 | [2] -0.011 | [3] -0.134 | [4] 0.045 | saracatinib 0.109 | sotrastaurin -0.001

CDKL5 (UniProt O76039)
Chain of UniProt O76039 (O76039 whole entry, looked up): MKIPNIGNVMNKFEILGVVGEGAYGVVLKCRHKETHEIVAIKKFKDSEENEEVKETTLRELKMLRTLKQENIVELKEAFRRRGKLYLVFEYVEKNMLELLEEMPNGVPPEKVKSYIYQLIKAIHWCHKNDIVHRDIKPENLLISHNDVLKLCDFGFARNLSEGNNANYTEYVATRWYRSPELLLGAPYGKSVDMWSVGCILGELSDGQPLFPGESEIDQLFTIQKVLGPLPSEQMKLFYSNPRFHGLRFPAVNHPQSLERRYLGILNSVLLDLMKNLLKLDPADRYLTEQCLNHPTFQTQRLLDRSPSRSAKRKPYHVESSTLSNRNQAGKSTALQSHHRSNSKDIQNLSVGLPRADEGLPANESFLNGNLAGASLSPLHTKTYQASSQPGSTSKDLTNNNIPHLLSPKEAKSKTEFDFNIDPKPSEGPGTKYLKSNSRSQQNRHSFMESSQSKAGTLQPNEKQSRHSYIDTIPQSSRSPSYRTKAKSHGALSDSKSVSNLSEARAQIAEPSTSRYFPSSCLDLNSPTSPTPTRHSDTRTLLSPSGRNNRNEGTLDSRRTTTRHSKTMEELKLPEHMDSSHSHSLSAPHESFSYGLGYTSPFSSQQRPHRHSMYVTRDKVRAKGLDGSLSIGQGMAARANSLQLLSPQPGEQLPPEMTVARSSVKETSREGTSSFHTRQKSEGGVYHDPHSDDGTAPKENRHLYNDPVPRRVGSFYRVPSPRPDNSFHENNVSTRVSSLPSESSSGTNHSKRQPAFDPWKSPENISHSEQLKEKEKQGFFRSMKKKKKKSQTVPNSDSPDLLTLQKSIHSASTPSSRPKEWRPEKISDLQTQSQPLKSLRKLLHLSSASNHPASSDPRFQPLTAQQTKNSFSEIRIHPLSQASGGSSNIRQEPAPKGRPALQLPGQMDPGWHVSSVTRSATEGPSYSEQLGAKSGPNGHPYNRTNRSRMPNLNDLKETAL
inactive: vemurafenib -0.131 | [5] 0.041 | [1] -0.149 | volasertib -0.035 | [3] -0.091 | [4] 0.088 | saracatinib -0.122 | sotrastaurin 0.048

BNIP1 (UniProt Q12981)
Chain of UniProt Q12981 (Q12981 whole entry, looked up): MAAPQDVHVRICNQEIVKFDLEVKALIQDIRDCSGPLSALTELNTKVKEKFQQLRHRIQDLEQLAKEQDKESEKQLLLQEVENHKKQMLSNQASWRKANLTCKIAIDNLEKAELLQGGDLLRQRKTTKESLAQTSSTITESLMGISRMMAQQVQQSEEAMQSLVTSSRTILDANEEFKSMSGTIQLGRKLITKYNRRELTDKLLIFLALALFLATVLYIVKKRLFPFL
inactive: vemurafenib 0.024 | [5] 0 | barasertib 0.057 | [1] -0.032 | volasertib -0.054 | [2] -0.013 | [4] -0.204 | saracatinib 0.032 | sotrastaurin 0.006
active: [3] 0.287

CD80 (UniProt P33681)
inactive: vemurafenib 0.115 | [5] -0.113 | [1] 0.063 | volasertib -0.001 | [2] -0.011 | [3] 0.239 | [4] -0.177 | saracatinib -0.069 | sotrastaurin 0.032

ATG4B (UniProt Q9Y4P1)
inactive: vemurafenib 0.036 | [5] 0.04 | barasertib 0.047 | [1] 0.012 | volasertib -0.05 | [2] 0.008 | [3] 0.148 | [4] -0.105 | saracatinib 0.043 | sotrastaurin 0.039

BET1 (UniProt O15155)
inactive: vemurafenib 0.107 | [5] -0.012 | barasertib 0.028 | [1] -0.019 | volasertib 0.032 | [2] -0.021 | [3] 0.044 | [4] -0.009 | saracatinib 0.031 | sotrastaurin -0.033

CANX (UniProt D6RHJ3)
inactive: vemurafenib -0.033 | [5] -0.04 | volasertib 0.017

CACUL1 (UniProt Q86Y37)
inactive: vemurafenib 0.04 | [5] 0.053 | [1] -0.04 | volasertib 0.106 | [2] -0.072 | [3] 0.012 | [4] -0.111 | saracatinib -0.026 | sotrastaurin 0.103

CAMK2B (UniProt Q13554)
inactive: vemurafenib 0.011 | [5] -0.058 | barasertib 0.014 | volasertib -0.145 | [2] 0.022 | [3] -0.021 | [4] 0.049 | saracatinib -0.077

CEP41 (UniProt Q9BYV8)
inactive: vemurafenib -0.022 | [5] 0.108 | barasertib 0.03 | [1] 0.018 | volasertib -0.023 | [3] 0.02 | [4] -0.009 | saracatinib -0.032 | sotrastaurin 0.03

CAPNS1 (UniProt K7ES78)
inactive: vemurafenib 0.143 | [5] -0.07 | volasertib 0.033 | [2] 0.076 | saracatinib 0.12 | sotrastaurin -0.071

BRD3 (UniProt Q15059)
active: [1] 0.451
inactive: vemurafenib -0.046 | [5] 0.038 | barasertib -0.087 | volasertib 0.263 | [3] -0.143 | [4] 0.188 | saracatinib 0.008 | sotrastaurin -0.082

CHAC2 (UniProt Q8WUX2)
Chain of UniProt Q8WUX2 (Q8WUX2 whole entry, looked up): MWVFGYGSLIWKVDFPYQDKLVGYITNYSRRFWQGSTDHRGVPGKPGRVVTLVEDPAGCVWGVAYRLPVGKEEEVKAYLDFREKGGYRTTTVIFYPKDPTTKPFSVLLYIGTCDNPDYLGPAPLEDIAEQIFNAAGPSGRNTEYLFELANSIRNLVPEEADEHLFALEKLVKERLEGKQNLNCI
active: [3] 0.649
inactive: vemurafenib -0.028 | [5] -0.004 | barasertib -0.006 | [1] -0.044 | volasertib 0.006 | [2] 0.02 | [4] -0.154 | saracatinib -0.018 | sotrastaurin -0.031

C2CD5 isoform 3 (UniProt Q86YS7)
inactive: vemurafenib 0.068 | [5] 0.022 | barasertib 0.049 | [1] 0.062 | volasertib -0.025 | [2] -0.069 | [4] 0.162 | saracatinib 0.058 | sotrastaurin -0.023
active: [3] -0.309

CAD (UniProt P27708)
inactive: vemurafenib 0.005 | [5] 0.026 | barasertib -0.004 | [1] -0.037 | volasertib -0.069 | [2] 0.012 | [3] -0.085 | [4] 0.003 | saracatinib -0.004 | sotrastaurin 0.003

BLM (UniProt P54132)
inactive: vemurafenib 0.007 | [5] 0.013 | barasertib -0.071 | [1] -0.063 | volasertib -0.029 | [2] 0.054 | [3] 0.247 | [4] -0.14 | saracatinib -0.014 | sotrastaurin -0.01

C3orf33 (UniProt Q6P1S2)
inactive: vemurafenib 0.295 | [5] -0.043 | barasertib -0.04 | volasertib 0.063 | [2] -0.056 | [4] 0.216 | saracatinib 0.045 | sotrastaurin 0.047
active: [3] -0.823

C3 (UniProt P01024)
inactive: vemurafenib -0.02 | [5] 0.042 | barasertib 0.059 | [1] 0.07 | volasertib 0.009 | [2] -0.096 | [3] -0.134 | [4] 0.039 | saracatinib 0.001 | sotrastaurin 0.014

C9orf72 (UniProt Q96LT7)
inactive: [5] -0.03 | barasertib -0.091 | [1] 0.034 | volasertib 0.088 | [2] 0.022 | [3] -0.065 | [4] -0.015 | saracatinib 0.082 | sotrastaurin 0.011

BBS7 (UniProt Q8IWZ6)
inactive: vemurafenib 0.375 | [1] -0.082 | [2] 0.026 | [3] -0.255 | [4] 0.067 | saracatinib 0.217 | sotrastaurin 0.044

CCP110 (UniProt O43303)
Chain of UniProt O43303 (O43303 whole entry, looked up): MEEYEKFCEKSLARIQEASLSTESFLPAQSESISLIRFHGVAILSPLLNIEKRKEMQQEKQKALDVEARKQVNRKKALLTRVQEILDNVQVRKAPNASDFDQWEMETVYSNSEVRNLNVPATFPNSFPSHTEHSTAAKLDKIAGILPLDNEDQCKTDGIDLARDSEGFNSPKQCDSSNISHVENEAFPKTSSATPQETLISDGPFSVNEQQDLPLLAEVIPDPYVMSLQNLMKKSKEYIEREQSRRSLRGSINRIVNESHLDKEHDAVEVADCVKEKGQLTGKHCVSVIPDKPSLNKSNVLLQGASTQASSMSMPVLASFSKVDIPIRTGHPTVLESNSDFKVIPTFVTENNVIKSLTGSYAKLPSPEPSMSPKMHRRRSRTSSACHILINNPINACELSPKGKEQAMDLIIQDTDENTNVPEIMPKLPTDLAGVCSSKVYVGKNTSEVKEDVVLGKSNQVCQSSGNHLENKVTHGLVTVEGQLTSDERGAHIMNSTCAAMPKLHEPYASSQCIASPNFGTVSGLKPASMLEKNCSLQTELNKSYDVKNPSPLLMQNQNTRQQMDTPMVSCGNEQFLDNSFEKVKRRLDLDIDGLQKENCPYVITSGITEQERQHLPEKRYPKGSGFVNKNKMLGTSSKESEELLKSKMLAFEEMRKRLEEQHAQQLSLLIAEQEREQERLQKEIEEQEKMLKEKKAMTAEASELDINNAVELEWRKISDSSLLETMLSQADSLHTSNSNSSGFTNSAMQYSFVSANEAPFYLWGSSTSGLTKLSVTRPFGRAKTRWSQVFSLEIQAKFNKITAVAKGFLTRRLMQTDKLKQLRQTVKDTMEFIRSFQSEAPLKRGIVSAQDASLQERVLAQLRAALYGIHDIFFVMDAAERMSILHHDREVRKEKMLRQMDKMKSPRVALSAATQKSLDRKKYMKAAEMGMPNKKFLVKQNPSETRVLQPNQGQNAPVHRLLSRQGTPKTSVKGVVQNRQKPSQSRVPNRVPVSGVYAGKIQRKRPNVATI
inactive: vemurafenib -0.202 | barasertib 0.07 | [1] -0.141 | [2] -0.022 | saracatinib -0.06 | sotrastaurin 0.005
